Results: PubChem BioAssay (EPA / NIEHS)
Results filed as inconclusive are left out. Calls of active or inactive are those of the source. Rule for the calls: active = hit-call score of the fitted dose curve at least 0.9, where 1 is the maximum; inconclusive = response in the unintended direction; inactive = score below 0.9.

The compounds below were run against human Protein Tyrosine Phosphatase Non-receptor Type 6 (PTPN6), PTPN6 (gene 5777) (UniProt P29350) (assay: NVS_ENZ_hPTPN6: NovaScreen (NVS) Enzymatic Assay for human Protein Tyrosine Phosphatase Non-receptor Type 6 (PTPN6) (AID 2283210)).
Outline: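 Recombinant human PTPN6 from SF9 cells, enzyme activity followed by fluorescence after mobility-shift separation of substrate and product at 1.33 h. Chemicals first tested at a single 25 uM in duplicate, then confirmed across concentration series; loss of signal relative to DMSO.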

Chain of human Protein Tyrosine Phosphatase Non-receptor Type 6 (PTPN6), PTPN6 (gene 5777) (P29350 whole entry, looked up): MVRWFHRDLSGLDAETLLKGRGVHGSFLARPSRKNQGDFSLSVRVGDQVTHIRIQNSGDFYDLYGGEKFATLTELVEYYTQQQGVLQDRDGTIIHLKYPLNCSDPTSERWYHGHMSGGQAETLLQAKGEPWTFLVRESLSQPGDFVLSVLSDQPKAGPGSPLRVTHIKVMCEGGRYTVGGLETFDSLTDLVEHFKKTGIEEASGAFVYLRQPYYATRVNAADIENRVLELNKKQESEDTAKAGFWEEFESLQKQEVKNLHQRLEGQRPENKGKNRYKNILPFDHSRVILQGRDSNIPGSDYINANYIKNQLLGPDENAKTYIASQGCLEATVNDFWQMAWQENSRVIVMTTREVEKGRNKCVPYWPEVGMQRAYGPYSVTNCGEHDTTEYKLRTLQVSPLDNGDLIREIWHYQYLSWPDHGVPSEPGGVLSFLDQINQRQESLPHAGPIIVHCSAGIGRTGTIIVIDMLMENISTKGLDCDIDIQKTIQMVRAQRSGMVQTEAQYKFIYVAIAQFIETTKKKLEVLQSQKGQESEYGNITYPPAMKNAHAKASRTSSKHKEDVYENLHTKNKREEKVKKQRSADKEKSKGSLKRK

Row | SMILES | outcome
1 | CN(C)c1ccc(Cc2ccc(N(C)C)cc2)cc1 | inactive
2 | NC(=O)NO | inactive
3 | O=C1OC(=O)C2C3C=CC(C3)C12 (stereo unspecified) | inactive
4 | CC(C)CCCCCCCOC(=O)CCCCC(=O)OCCCCCCCC(C)C | inactive
5 | O=C1CCCCCN1 | inactive

What follows are compounds tested against human Sirtuin 2 (SIRT2), SIRT2 (gene 22933) (UniProt Q8IXJ6) (assay: NVS_ENZ_hSIRT2: NovaScreen (NVS) Enzymatic Assay for human Sirtuin 2 (SIRT2) (AID 2283217)).
Experimental: (§1) NVS_ENZ_hSIRT2 is a biochemical, single-readout assay that uses extracted gene-proteins in a cell-free assay. Measurements were taken 1 hour after chemical dosing in a 384-well plate.NVS_ENZ_hSIRT2 is one of one assay component(s) measured or calculated from the NVS_ENZ_hSIRT2 assay. It is designed to make measurements of enzyme activity, a form of enzyme reporter, as detected with fluorescence intensity signals by Fluorescence and electrophoretic mobility shift technology.Data from the assay component NVS_ENZ_hSIRT2 was analyzed into 1 assay endpoint. This assay endpoint, NVS_ENZ_hSIRT2, was analyzed in the positive analysis fitting direction relative to DMSO as the negative control and baseline of activity. Using a type of enzyme reporter, loss-of-signal activity can be used to understand changes in the enzymatic activity as they relate to the gene SIRT2. Furthermore, this assay endpoint can be referred to as a primary readout, because this assay has produced multiple assay endpoints where this one serves a enzymatic activity function. To generalize the intended target to other relatable targets, this assay endpoint is annotated to the hydrolase intended target family, where the subfamily is protein deacetylase.
(§2) Binding assays used specific radioligands (tritiated, iodinated) with non-radioactive competitive displacement ligands in agonist or antagonist protocols (as indicated) and various reference compounds and inhibitors to titrate specific binding to receptors and transporters. Most enzyme assays (CYPs, kinases, phosphatases, proteases, HDACs) used recombinant protein and specific substrates (fluorescence mostly, some colorimetric and radioactive) and inhibitors, followed by a biochemical separation of substrate and product. All assays for the biochemical HTS were initially run in duplicate at a single concentration (10 uM for CYP450 assays and 25 uM for all others). Assay-chemical combinations meeting a pre-defined threshold (e.g., 30% inhibition and other criteria defined below) were then run in singleton concentration-response format with maximum concentration of 20 uM for CYPs and 50 uM for all others. Each assay was run with positive and negative controls, and concurrent controls on every plate. The follow-up (secondary) screen tested active chemical-pairs in concentration series, as well as a few additional assays not tested in the primary screen, some selected negative inactives, and several cases re-run in the concentration series for confirmatory purposes.

Chain of human Sirtuin 2 (SIRT2), SIRT2 (gene 22933) (Q8IXJ6 whole entry, looked up): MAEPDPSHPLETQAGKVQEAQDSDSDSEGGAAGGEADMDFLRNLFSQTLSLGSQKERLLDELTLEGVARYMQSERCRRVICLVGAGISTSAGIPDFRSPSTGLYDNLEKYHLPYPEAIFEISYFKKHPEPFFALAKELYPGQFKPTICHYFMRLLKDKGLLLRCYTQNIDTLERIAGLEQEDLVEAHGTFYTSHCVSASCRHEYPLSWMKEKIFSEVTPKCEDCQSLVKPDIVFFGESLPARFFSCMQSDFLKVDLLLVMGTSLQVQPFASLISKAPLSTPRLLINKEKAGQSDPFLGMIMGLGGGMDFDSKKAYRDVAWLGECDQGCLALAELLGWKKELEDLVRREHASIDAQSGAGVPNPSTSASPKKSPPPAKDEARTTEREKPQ

Row | SMILES | AC50 | outcome
6 | COc1cccc(-c2ccc(/C=C\CN3CCCCCC3)cc2Cl)c1 | 16.6 µM (active) | –
7 | Cc1c(-c2cccnc2)c2ccccc2n1CCCCC(=O)O | – | inactive
8 | CC(=O)OCCC(C)C | – | inactive

Each compound was assayed against human Sirtuin 1 (SIRT1), SIRT1 (gene 23411) (UniProt Q96EB6) (assay: NVS_ENZ_hSIRT1: NovaScreen (NVS) Enzymatic Assay for human Sirtuin 1 (SIRT1) (AID 2283219)).
Experimental: as §1, with “NVS_ENZ_hSIRT1” for “NVS_ENZ_hSIRT2”, “plate.NVS_ENZ_hSIRT1” for “plate.NVS_ENZ_hSIRT2”, “NVS_ENZ_hSIRT1,” for “NVS_ENZ_hSIRT2,”, “SIRT1.” for “SIRT2.”
as §2

Chain of human Sirtuin 1 (SIRT1), SIRT1 (gene 23411) (Q96EB6 whole entry, looked up): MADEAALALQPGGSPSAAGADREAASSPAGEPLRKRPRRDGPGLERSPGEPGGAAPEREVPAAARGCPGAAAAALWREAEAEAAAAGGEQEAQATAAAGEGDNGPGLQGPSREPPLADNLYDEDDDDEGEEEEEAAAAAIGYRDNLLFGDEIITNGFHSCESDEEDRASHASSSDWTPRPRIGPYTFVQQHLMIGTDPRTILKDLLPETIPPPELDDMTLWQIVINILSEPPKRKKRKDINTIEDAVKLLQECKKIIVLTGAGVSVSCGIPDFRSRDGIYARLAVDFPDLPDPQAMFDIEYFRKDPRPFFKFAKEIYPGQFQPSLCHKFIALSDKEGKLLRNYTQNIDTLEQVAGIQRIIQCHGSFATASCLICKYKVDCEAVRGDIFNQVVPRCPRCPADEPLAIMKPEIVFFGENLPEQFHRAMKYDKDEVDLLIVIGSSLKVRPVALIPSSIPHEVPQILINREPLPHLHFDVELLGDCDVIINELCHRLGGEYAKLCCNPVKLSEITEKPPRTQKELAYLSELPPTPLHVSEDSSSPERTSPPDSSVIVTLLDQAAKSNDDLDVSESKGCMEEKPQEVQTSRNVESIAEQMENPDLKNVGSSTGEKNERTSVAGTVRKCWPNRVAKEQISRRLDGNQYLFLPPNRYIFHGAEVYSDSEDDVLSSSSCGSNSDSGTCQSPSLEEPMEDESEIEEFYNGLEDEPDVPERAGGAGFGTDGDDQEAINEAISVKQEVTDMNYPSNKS

Row | SMILES | outcome
9 | CNCc1ccc(NC(=O)c2c[nH]c3c2C(=O)CCC3)cc1 | inactive
10 | Nc1cccc(N)c1 | inactive
11 | Oc1ccc2c(c1)-c1ccccc1C2 | inactive

The compounds below were run against rabbit Imidazoline 2 Central (I2C), CKB (gene 100009085) (UniProt P00567) (assay: NVS_ENZ_rabI2C: NovaScreen (NVS) Enzymatic Assay for rabbit Imidazoline 2 Central (I2C) (AID 2283228)).
Outline: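 Rabbit brain membranes, cell-free; readout by filter-based scintillation counting 1.5 hours after dosing, loss of signal vs DMSO. Initial duplicate test at 25 uM, then concentration-response with 50 uM top concentration.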

Chain of rabbit Imidazoline 2 Central (I2C), CKB (gene 100009085) (P00567 whole entry, looked up): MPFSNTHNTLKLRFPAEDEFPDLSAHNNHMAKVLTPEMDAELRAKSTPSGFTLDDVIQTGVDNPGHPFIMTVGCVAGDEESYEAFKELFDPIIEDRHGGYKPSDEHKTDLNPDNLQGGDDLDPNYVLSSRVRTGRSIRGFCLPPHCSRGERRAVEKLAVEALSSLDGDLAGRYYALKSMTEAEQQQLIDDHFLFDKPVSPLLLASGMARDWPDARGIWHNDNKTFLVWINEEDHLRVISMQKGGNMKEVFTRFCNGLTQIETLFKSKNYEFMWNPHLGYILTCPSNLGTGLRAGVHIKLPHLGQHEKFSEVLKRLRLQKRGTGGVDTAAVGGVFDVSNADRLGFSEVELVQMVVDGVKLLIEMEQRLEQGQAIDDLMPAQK

Row | SMILES | AC50 | outcome
12 | COc1cccc(-c2ccc(/C=C\CN3CCCCCC3)cc2Cl)c1 | 22.6 µM (active) | –
13 | CC[C@H]1CC[C@H](NCc2cc3c(cc2OC)[C@H]2C[C@H]2C(=O)N3C)[C@H](c2ccccc2)N1 | 10.4 µM (active) | –
14 | Fc1ccccc1[C@@H](F)COC1CCC(Nc2ncnc3[nH]ncc23)CC1 (stereo partly specified) | – | inactive
15 | CCOC(=O)c1ccc(C2CCC(NC[C@H](O)COc3ccc(O)c(NS(C)(=O)=O)c3)CC2)cc1 (stereo partly specified) | 23.4 µM (active) | –
16 | Nc1ccc(Nc2ccccc2)cc1 | 4.76 µM (active) | –
